Bioassay records (PubChem)
RN4220 kill = growth inhibition of S. aureus RN4220, primary screen, OD600. inhibition, % (no concentration beside the values). actives 0.33% (n = 330,000). 16 h; in the data active = inhibition above about 85%;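 note: plate controls were untreated cells for no effect and reference antibiotic for full effect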
Rv3671c inh = Rv3671c serine protease inhibitors, primary screen, biochemical, fluorescence polarization, M. tuberculosis H37Rv. actives 0.048% (n = 320,000). P9WHR9. AID 2606, 2010. inhibition, % at 5.96 µM; in the data active = inhibition above about 38%;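 note: extracellular domain of Rv3671c used as enzyme; 0% = enzyme with DMSO and 100% = no enzyme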
Target sequence (P9WHR9 whole entry, looked up, the tested form may be a part): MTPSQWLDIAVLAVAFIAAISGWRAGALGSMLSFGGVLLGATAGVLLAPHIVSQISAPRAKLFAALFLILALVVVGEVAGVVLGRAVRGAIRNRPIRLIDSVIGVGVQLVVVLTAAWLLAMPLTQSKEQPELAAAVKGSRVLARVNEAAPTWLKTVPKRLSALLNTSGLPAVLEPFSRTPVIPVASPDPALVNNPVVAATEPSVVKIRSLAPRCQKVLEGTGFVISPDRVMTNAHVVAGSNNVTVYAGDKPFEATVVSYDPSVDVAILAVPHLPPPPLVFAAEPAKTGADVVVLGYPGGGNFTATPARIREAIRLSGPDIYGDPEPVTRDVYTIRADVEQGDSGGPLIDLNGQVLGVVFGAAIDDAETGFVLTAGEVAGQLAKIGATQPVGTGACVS
Mtb hypoxia inh = PubChem AID 1159583; actives 0.1% (n = 300,000); M. tuberculosis hypoxia-regulated fluorescent reporter, fluorescence; fluorescence inhibition, % (concentration not given with the values); in the data active = fluorescence inhibition mostly above about 23%, no sharp cut-off; inactive = mostly below about 17%
Sa ugtP lethal = growth inhibition of ugtP-null S. aureus, primary screen, RN4220 ugtP deletion, OD600; growth inhibition, % (no concentration beside the values); actives 0.54% (n = 330,000); 16 h; in the data active = growth inhibition above about 68%;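 note: plate controls were untreated wells for no effect and antibiotic for full effect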
Mtb UGM inh = M. tuberculosis UGM enzyme inhibitors, primary screen, biochemical, fluorescence polarization, single point | inhibition, % at 10 µM | actives 0.06% (n = 320,000) | purified UGM, fluorescence polarization probe displacement | AID 504406, 2011 | UDP-galactopyranose mutase (Mycobacterium tuberculosis (strain ATCC 25618 / H37Rv)), …; in the data active = inhibition above about 10%, passing the limit was not always enough
Mtb bLac sens = beta-lactam sensitization of Mtb H37Rv, H37Rv. M. tuberculosis H37Rv growth with meropenem, percent inhibition. inhibition, % at 25 µM. actives 0.27% (n = 330,000); call rule not given here;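 note: growth measured after seven days incubation then overnight dye step; 0% = bacteria only wells and 100% = bacteria with antibiotic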
* marks the source's active call; other numbers are inactive results; nt = no result given; + = active, no number. A selection: hits, their analogues and other compounds. The true share with any hit is near 0.68%.

SMILES	RN4220 kill	Rv3671c inh	Mtb hypoxia inh	Sa ugtP lethal	Mtb UGM inh	Mtb bLac sens
CCc1ccc(/C=C/C(=O)c2cc(Br)ccc(=O)c2O)cc1	100.1*	16.3	0.9	95.5*	0.2	99.0
O=C1CN(C(=O)COC(=O)c2ccc(Br)o2)c2ccccc2N1	6.9	-0.9	26.0*	1.3	-2.3	-4.5
CC(=O)N(N=C1Sc2ccccc2C1=O)c1ccccc1C	6.0	nt	nt	9.0	nt	nt
CCN(CC)S(=O)(=O)c1ccc(N/N=C/c2ccc(O)cc2O)nc1	nt	10.7	nt	nt	3.5	13.4
Cc1cc(NCCCn2ccnc2)n2ncc(-c3ccc(Cl)cc3)c2n1	30.3	-1.0	nt	91.1*	0.2	100.1
CC(C=NNC(=O)c1c(Br)cnn1C)=Cc1ccccc1	0.6	nt	2.0	-3.2	nt	nt
c1ccc(-c2nnc(SCC3CCCCO3)nc2-c2ccccc2)cc1 (stereo not given)	2.8	-7.3	10.3	93.7*	-1.8	4.5
O=C(CSCc1ccc(Cl)cc1)Nc1ccccc1O	2.0	4.1	64.6*	-4.9	-3.4	66.8
Oc1ccc(-c2nc3ccc4ccccc4c3c3c2CCC3)cc1O	-3.6	-49.7	2.0	98.4*	2.9	24.8
N#CC(=NNc1cccc(Cl)c1)C(=O)c1ccccc1	100.1*	nt	4.4	100.0*	nt	nt
N#C/C(=N\Nc1cccc(Cl)c1)C(=O)c1ccccc1	nt	-1.2	nt	nt	-0.4	-2.3
Cc1nn(C)c(C)c1NC(=O)Nc1ccc(Cl)c(Cl)c1	+	-42.7	6.3	89.1	-1.1	2.6
COc1ccc(CC2CN3C(=NCC3C(C)C)N2CCNC(=O)CCC2CCCCC2)cc1 (stereo not given)	2.5	nt	-7.8	-5.9	nt	nt
CC(C)CC(CO)N(Cc1ccccc1)S(=O)(=O)N(Cc1ccccc1)C(CO)CC(C)C (stereo not given)	-13.0	nt	12.6	-42.3	nt	nt
COc1ccc(NC(=O)Cc2ccc(Cl)c(Cl)c2)cn1	5.0	2.5	7.2	-1.2	3.9	1.6
c1ccc(CSc2ncnc3c2cnn3Cc2ccccc2)cc1	-4.2	0.1	7.9	97.1*	-2.3	-9.6
O=C(CNc1cccc2ccccc12)N/N=C/c1ccc([N+](=O)[O-])o1	nt	13.5	nt	nt	0.9	99.9
Cn1c(S(=O)(=O)c2ccc([N+](=O)[O-])cc2)nc(Br)c1Br	98.0*	-3.1	-3.0	95.0*	-0.3	-8.0
COc1cc(C(=O)NNC(=O)CCOc2ccccc2C)cc(OC)c1OC	3.7	1.2	5.1	7.2	0.3	-3.6
O=C(NC(=S)NNC(=O)c1cnccn1)c1ccc(Cl)cc1	15.6	2.6	35.0*	-1.2	5.6	6.4
O=C(Nc1ccc(F)c(Cl)c1)N1CCCC1	2.5	2.1	9.0	9.4	0.1	0.8
Cc1cccc(CC2SC(=Nc3ccccn3)NC2=O)c1 (stereo not given)	7.5	nt	-6.5	6.5	nt	nt
CC(=O)C1=C(c2ccc(Br)cc2)C(=O)c2ccccc2C1=O	97.2*	-23.4	2.7	96.7*	2.4	97.8
COC(=O)C1CC1C(N)c1ccccc1 (stereo not given)	2.1	nt	11.4	-6.4	nt	nt
CC(C)=CCC[C@](C)(OC1OC(COC2OCC(OC3OCC(O)C(O)C3O)C(O)C2O)C(O)C(O)C1O)C1CC[C@]2(C)C1C(O)CC1[C@@]3(C)CCC(O)C(C)(C)C3C(O)C[C@]12C (stereo not given in full)	5.7	nt	7.2	-15.3	nt	nt
SMILES	RN4220 kill	Rv3671c inh	Mtb hypoxia inh	Sa ugtP lethal	Mtb UGM inh	Mtb bLac sens
Oc1[nH]c2ccc(Br)cc2c1N=Nc1ccc(F)cc1	-11.9	-0.6	6.1	-0.1	18.3*	42.4
CCOc1ccc(C(=O)/C=C/c2ccc(OC)c(OC)c2)cc1	10.3	7.2	14.5	9.4	3.4	94.6
CC(O)C1CN=C(N)N1CCc1cc(C(F)(F)F)cc(C(F)(F)F)c1 (stereo not given)	2.4	nt	-3.9	1.5	nt	nt
Cc1ccc(O)c(NC(=O)c2cc([N+](=O)[O-])ccc2Cl)c1	2.6	11.8	-3.6	1.0	-1.2	12.3
CCOC(=O)CC1c2ccccc2S(=O)(=O)N1Cc1cc(OC)c(OC)c(OC)c1 (stereo not given)	6.1	nt	13.5	6.5	nt	nt
COc1ccccc1NC(=O)c1cc2cc(Br)ccc2cc1O	99.5*	1.9	9.4	100.0*	0.0	6.0
CCOC(=O)C(Cc1nc(OCc2ccccc2)cc(OCc2ccccc2)n1)=NO	-0.9	nt	5.5	87.4*	nt	nt
Cc1nc(SCC(=O)Nc2c(C)n(C)n(-c3ccccc3)c2=O)c2cnn(-c3ccccc3)c2n1	6.4	nt	7.3	0.7	nt	nt
O=C(NC(=S)Nc1ccc(N2CCOCC2)cc1)c1cccc(Cl)c1Cl	6.7	nt	6.0	0.4	1.7	0.7
Cc1ccc(NS(=O)(=O)c2ccc3c(c2)NC(=O)CCS3)c(C)c1	98.0*	-3.7	13.0	95.6*	0.2	-3.0
CNC1=C(N(C(C)=O)c2ccc(Br)cc2)C(=O)c2ccccc2C1=O	24.1	-134.6	nt	13.3	5.5	-4.8
CN1C(=O)C2C(C3CC3)N3C(=O)CN(CCO)C(=O)[C@@]3(Cc3ccccc3)C2C1=O (stereo not given in full)	1.3	nt	0.4	-0.1	nt	nt
C=CCn1c(SCc2c(C)noc2C)nc2sc3c(c2c1=O)CCCCC3	4.4	-8.4	3.2	88.0*	0.1	3.5
CCOc1ccc(CCNC(=O)c2ccc(CS(=O)Cc3ccc(Cl)cc3)o2)cc1OCC (stereo not given)	2.6	2.2	3.8	15.4	1.8	3.5
O=C(CSc1nnnn1-c1ccccc1)Nc1ncc(Cc2ccccc2Cl)s1	4.8	-9.4	9.0	0.2	1.0	-2.9
COc1cccc(Nc2nc(-c3ccccc3)nc3ccccc23)c1	57.1	-107.4	1.6	90.6*	-1.2	89.6
Nc1ccc(S(=O)(=O)Nc2cnc3ccccc3n2)cc1	2.8	-0.8	nt	91.0*	0.6	73.6
Cc1ccc(NS(=O)(=O)c2ccc3c(c2)NC(=O)CCS3)c(Cl)c1	96.3*	-7.9	15.2	89.8*	0.3	0.9
Cc1nc(SCc2ccccc2F)c2cnn(-c3ccccc3)c2n1	97.0	-4.1	-2.1	+	-0.5	-1.1
CC(C)(C)CC(=O)Nc1nnc(C(F)(F)F)s1	8.8	-2.6	4.0	9.1	-3.4	-8.6
